Experiment [1] in a line: qHTS for differential inhibitors of proliferation of Plasmodium falciparum line D10 (AID 1877).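 Also: parasites grown with compound for 72 h before DNA staining.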
Experiment [2] is described as follows: qHTS for differential inhibitors of proliferation of Plasmodium falciparum line Dd2 (AID 1882).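 Also: series mostly up to about 29 µM; compound exposure of 72 h on infected erythrocytes; nearly all actives have a fitted effect of over 65% in size.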 As to conditions: Potency: Plasmodium falciparum Dd2 proliferation inhibition. The method in brief: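 SYBR Green I DNA fluorescence read-out, ex 485/em 535 nm. Signals were normalized to 0.29 uM artemisinin and DMSO wells, then corrected using vehicle-only plates flanking each stack. Parasite growth ran 72 h in erythrocytes before lysis.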

For experiment [3], the target named is ATP-dependent DNA helicase Q1 (Homo sapiens) (UniProt P46063). In words: qHTS Validation Assay for Inhibitors of RecQ-Like Dna Helicase 1 (RECQ1) (AID 2353). Also: potency is read from the fitted curve at half-maximal effect. The method in brief: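 50 nM RECQ1T1 preincubated 15 min with compound in Tris pH 8.0 buffer with MgCl2, DTT, Tween-20 and 2.5 ug/ml poly(dI-dC); started with 200 nM TAMRA/BHQ-2 forked duplex and 2 mM ATP. Unwinding read as fluorescence (525/598 nm), two reads 2 h apart.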

The target in experiment [4] is Ferritin light chain (Equus caballus) (UniProt P02791). Description: qHTS Validation Assay for Identification of Novel General Anesthetics (AID 2323). Also: series mostly up to about 77 µM. Summed up: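 Normalized fluorescence response, scaled between free 1-AMA and 1-AMA/apoferritin complex, fitted to a four-parameter Hill equation for concentration-effect values. Binding mix: 10 uM horse-spleen apoferritin, 50% saturated 1-AMA in PBS; read 380/535 nm after 10 min.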

Experiment [5] can be described thus: qHTS for differential inhibitors of proliferation of Plasmodium falciparum line W2 (AID 1883).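 Also: parasites grown with compound for 72 h before lysis and staining.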 Also: potency is read from the fitted curve at half-maximal effect. To be noted: Potency: Plasmodium falciparum W2 proliferation inhibition.
A short description of experiment [6]: qHTS for differential inhibitors of proliferation of Plasmodium falciparum line HB3 (AID 1886).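 Also: parasites grown with compound for 72 h before SYBR Green readout.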 Also: potency is read from the fitted curve at half-maximal effect. To be noted: Potency: Plasmodium falciparum HB3 proliferation inhibition.
Experiment [7] deals with RecQ-like DNA helicase BLM (Homo sapiens) (UniProt P54132). Description: qHTS Validation Assay for Inhibitors of Bloom's syndrome helicase (BLM) (AID 2364). Also: potency is read from the fitted curve at half-maximal effect. The method in brief: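 BLM 50 nM in 25 mM Tris-HCl pH 8.0, 5 mM NaCl, 2 mM MgCl2, 1 mM DTT, 0.01% Tween-20, 2.5 ug/ml poly(dI-dC); 15 min cpd preinc, RT. Start: 200 nM forked DNA + 2 mM ATP (final). TAMRA read, 2 reads 2 h apart.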

Experiment [8] is described as follows: qHTS Assay for Modulators of Human Peripheral Myelin Protein 22 (PMP22) Expression/Activity (AID 1967; active = well fitted curve in the direction sought with a large enough effect in the signal ratio; the % refers to the signal ratio). The method in brief: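 Engineered MSC80 cells, Pmp22-promoter green and EF-alpha red luciferase reporters; 24h compound treatment at 37 °C. Concentration-response fits on green, red and ratio signals, each overlap-corrected, with %Activity normalized to untreated wells.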

Inconclusive results are not listed. Calls of active or inactive are those of the source. Unless noted, calls follow the shape of the dose curve; as a rule, active = well fitted curve in the direction sought with a large enough effect; inconclusive = small, poorly fitted or top-dose-only effect, or another doubt; inactive = no such curve, though single readings can be large; an effect the other way counts as inactive or inconclusive.

Sequence of RecQ-like DNA helicase BLM (Homo sapiens) (P54132 whole entry, looked up): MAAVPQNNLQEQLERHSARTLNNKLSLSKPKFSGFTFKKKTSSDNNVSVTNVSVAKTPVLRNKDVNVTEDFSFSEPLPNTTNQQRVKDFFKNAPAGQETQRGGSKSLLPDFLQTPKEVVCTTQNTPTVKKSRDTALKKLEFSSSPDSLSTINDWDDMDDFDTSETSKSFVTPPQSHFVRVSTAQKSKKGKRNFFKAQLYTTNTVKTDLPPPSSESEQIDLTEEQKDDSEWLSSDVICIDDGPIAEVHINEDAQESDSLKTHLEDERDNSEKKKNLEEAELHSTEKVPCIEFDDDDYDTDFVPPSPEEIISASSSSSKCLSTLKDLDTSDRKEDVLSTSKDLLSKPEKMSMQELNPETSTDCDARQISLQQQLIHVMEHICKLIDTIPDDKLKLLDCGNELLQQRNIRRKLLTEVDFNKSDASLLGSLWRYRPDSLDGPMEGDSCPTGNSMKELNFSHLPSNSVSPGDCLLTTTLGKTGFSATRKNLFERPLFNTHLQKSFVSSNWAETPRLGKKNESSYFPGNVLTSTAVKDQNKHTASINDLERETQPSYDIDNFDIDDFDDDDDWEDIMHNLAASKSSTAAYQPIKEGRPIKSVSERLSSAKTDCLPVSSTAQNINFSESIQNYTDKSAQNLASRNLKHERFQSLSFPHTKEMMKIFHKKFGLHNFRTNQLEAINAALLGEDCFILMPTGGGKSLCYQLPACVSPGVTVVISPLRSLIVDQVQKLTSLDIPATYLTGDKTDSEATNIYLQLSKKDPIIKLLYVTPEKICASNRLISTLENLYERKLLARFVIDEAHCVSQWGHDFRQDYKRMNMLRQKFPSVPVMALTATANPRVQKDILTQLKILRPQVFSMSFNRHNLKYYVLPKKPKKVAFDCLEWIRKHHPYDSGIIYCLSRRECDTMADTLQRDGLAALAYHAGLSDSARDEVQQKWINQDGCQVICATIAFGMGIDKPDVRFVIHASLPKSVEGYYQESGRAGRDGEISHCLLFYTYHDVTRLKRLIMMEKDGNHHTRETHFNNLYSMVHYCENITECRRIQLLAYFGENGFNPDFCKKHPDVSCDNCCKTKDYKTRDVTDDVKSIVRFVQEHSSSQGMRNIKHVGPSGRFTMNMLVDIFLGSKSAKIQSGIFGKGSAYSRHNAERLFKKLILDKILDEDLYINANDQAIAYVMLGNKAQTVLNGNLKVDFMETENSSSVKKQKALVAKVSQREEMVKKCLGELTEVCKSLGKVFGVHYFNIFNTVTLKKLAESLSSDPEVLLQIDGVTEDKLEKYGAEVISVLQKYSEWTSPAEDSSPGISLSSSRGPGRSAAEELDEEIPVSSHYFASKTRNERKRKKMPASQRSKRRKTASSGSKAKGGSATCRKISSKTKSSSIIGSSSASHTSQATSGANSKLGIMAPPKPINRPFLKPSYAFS
Sequence of Ferritin light chain (Equus caballus) (P02791 2-175 limits assumed): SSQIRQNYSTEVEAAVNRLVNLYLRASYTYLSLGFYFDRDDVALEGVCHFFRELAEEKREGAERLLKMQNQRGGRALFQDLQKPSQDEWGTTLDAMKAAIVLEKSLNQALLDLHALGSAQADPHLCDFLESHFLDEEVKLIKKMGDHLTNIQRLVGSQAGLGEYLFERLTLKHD
Sequence of ATP-dependent DNA helicase Q1 (Homo sapiens) (P46063 whole entry, looked up): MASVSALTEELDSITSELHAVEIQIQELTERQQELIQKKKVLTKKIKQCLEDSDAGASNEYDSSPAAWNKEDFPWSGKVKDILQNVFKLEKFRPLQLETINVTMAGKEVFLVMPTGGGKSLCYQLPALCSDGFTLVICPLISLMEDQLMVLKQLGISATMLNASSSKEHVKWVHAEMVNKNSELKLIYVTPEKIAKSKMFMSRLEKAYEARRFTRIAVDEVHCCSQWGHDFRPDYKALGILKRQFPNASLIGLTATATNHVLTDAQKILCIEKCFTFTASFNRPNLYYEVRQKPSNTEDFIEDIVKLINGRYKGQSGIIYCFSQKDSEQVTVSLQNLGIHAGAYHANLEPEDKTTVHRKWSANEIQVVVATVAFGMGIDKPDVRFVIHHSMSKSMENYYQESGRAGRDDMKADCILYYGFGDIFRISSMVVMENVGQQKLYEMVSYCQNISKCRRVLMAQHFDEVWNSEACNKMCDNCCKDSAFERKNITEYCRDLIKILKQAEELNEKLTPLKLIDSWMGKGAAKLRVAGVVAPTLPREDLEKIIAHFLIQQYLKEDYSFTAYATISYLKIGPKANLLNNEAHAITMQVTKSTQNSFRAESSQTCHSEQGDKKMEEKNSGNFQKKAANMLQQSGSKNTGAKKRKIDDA

Regarding `C=CC1(C)CC(=O)C2(O)C(C)(O1)C(OC(C)=O)C(O)C1C(C)(C)CCC(O)C12C` (configuration not stated), the Potency result in experiment [1], in experiment [2] and in experiment [3] was “inactive” in each case.

Regarding `Nc1ncnc2c1ncn2C1CCCC1`, the Potency entry in experiment [1], in experiment [2], in experiment [4] and in experiment [3] was “inactive” throughout.

As to `CCOC(=O)C12CC1/C(=N/O)c1ccccc1O2` (configuration not stated), the Potency entry in experiment [1], in experiment [5], in experiment [6], in experiment [4] and in experiment [3] was “inactive” throughout.

For the compound `Nc1nc2ccc(Cl)cc2c2nc(-c3ccco3)nn12`, the Potency entry in experiment [3] and in experiment [7] was “inactive” in each case.

Turning to `Cn1c(=O)c2c(nc(/C=C/c3cccc(Cl)c3)n2C)n(C)c1=O`, the figures for the Potency in experiment [5] and in experiment [6] were 11.2 µM (active) and 12.6 µM (active), respectively. In addition, the Potency result in experiment [3] is “inactive”.

Regarding `O=C1Nc2ccc(I)cc2/C1=C/c1cc(Br)c(O)c(Br)c1`, the Potency in experiment [5] was 15.8 µM (active); in experiment [6] it was 10 µM (active). Further, the Potency result in experiment [3] is “inactive”.

Turning to `NC(N)=NC(N)=Nc1ccccc1`, the Potency result in experiment [2], in experiment [4] and in experiment [3] was “inactive” in each case. Moreover, the result in experiment [8] was inactive.

Regarding `O=C1NC(=O)c2cc(Nc3ccccc3)c(Nc3ccccc3)cc21`, the Potency is 10 µM (active) in experiment [5] and 8.91 µM (active) in experiment [6]. For the same compound, the Potency entry in experiment [4] and in experiment [3] was “inactive” in each case.

Consider `NOCC(=O)O`, for which the Potency result in experiment [2], in experiment [4], in experiment [3] and in experiment [7] was “inactive” in each case. For the same compound, the compound was classed as inactive in experiment [8].

Turning to `C=C1C(=O)O[C@@H]2[C@H]3O[C@]3(C)CCC=C(C)CC[C@@H]12`, the values for the Potency in experiment [5] and in experiment [6] were 10 µM (active) and 11.2 µM (active), respectively. The Potency entry in experiment [3] and in experiment [7] was “inactive” throughout.

As to `S=C(S)N1CCCC1`, the Potency result in experiment [4], in experiment [3] and in experiment [7] was “inactive” in each case.

`O=C(c1ccc2c(c1)OCCO2)N1CCCCC1`: the Potency entry in experiment [2] and in experiment [7] was “inactive” in each case. For the same compound, the compound was classed as inactive in experiment [8].

For `CCCn1c(=O)c2[nH]c(C3CCCC3)nc2n(CCC)c1=O`, the Potency result in experiment [6], in experiment [3] and in experiment [7] was “inactive” throughout.

As to `NCCNS(=O)(=O)c1cccc2c(Cl)cccc12`, in experiment [5], the Potency was 6.31 µM (active). The Potency entry in experiment [3] and in experiment [7] was “inactive” in each case.

As for `O=c1[nH]c2ccccc2c2ccccc12`, the Potency result in experiment [6] and in experiment [3] was “inactive” each time.

Regarding `COc1cc(/C=C(\C#N)C(=O)c2ccc(O)c(O)c2)cc(I)c1O`, the Potency result in experiment [2] is “inactive”. Further, the Potency was 4.47 µM (active) in experiment [3] and 10 µM (active) in experiment [7].

As for `O=c1[nH]c(=O)c2nc3ccccc3nc2[nH]1`, the Potency result in experiment [2], in experiment [6], in experiment [4] and in experiment [3] was “inactive” each time.

For the compound `CCCCCCCCCC[Si](C)(C)CCC(=O)NC(Cc1ccc(C)cc1)c1ccccc1` (configuration not stated), the Potency entry in experiment [3] was “inactive”.

As to `N[C@@H](Cc1c[nH]c2ccccc12)C(=O)O`, the Potency result in experiment [2] and in experiment [3] was “inactive” throughout.

For the compound `O=C(O)C1CCNCC1`, the Potency entry in experiment [2], in experiment [4], in experiment [3] and in experiment [7] was “inactive” throughout.

On to `OC1(c2ccc(Cl)cc2)CCN(Cc2c[nH]c3ccccc23)CC1`, for which the Potency result in experiment [4], in experiment [3] and in experiment [7] was “inactive” throughout.

As to `OC[C@H]1O[C@@H](n2cnc3cncnc32)[C@H](O)[C@@H]1O`, the Potency result in experiment [2], in experiment [4] and in experiment [3] was “inactive” in each case. Further, in experiment [8], the compound was classed as inactive.

On to `Cc1nc2c(OCc3ccccc3)cccn2c1CC#N`, for which the Potency entry in experiment [6], in experiment [4] and in experiment [3] was “inactive” each time.

For `CC(/C=C/c1cccc(Oc2ccc(F)cc2)c1)N(O)C(N)=O` (configuration not stated), the Potency in experiment [5] was 10 µM (active). The Potency entry in experiment [3] is “inactive”.

As to `Cn1c(=O)c2[nH]c(-c3ccc(S(=O)(=O)O)cc3)nc2n(C)c1=O`, the outcome in experiment [8] was inactive. Also, the Potency result in experiment [3] and in experiment [7] was “inactive” in each case.

With `CCCCCCCCCCCCCCC[C@H](O)[C@H](N)CO`, in experiment [5], the Potency was 12.6 µM (active). The compound was classed as inactive in experiment [8]. Moreover, the Potency result in experiment [3] is “inactive”.

On to `CC[C@H](NC(=O)c1c(C)c(-c2ccccc2)nc2ccccc12)c1ccccc1`, for which the Potency in experiment [5] was 8.91 µM (active); in experiment [6], 12.6 µM (active). For the same compound, the Potency entry in experiment [4] and in experiment [3] was “inactive” throughout.

Take `COc1cc([C@@H]2c3cc4c(cc3[C@H](O)C3COC(=O)[C@@H]32)OCO4)cc(OC)c1OC` (some centres not stated): the result in experiment [8] was inactive. Moreover, the Potency result in experiment [4], in experiment [3] and in experiment [7] was “inactive” throughout.

Regarding `Cn1cc(C(=O)OCC2CCN(CCNS(C)(=O)=O)CC2)c2ccccc21`, the Potency in experiment [5] was 8.91 µM (active). Also, the Potency entry in experiment [4], in experiment [3] and in experiment [7] was “inactive” in each case.

`Cc1ccc2c(c1)C(N1CCN(C)CC1)=Nc1cccnc1N2`: the Potency in experiment [5] is 7.08 µM (active). Besides, the Potency result in experiment [6] and in experiment [3] was “inactive” throughout. In addition, in experiment [8], the compound was classed as inactive.

For the compound `C/C(=C\c1ccc(C(=O)O)cc1)c1ccc2c(c1)C(C)(C)CCC2(C)C`, the Potency entry in experiment [2], in experiment [6] and in experiment [4] was “inactive” throughout.

Regarding `Cc1nc(N=Nc2cc(S(=O)(=O)O)c3cc([N+](=O)[O-])cc(S(=O)(=O)O)c3c2)c(COP(=O)(O)O)c(C=O)c1O`, the Potency entry in experiment [5] and in experiment [7] was “inactive” in each case. Further, the Potency in experiment [3] was 11.2 µM (active).

`CCC(=O)N1CCN(C(=O)c2ccccc2)CC1`: the compound was called inactive in experiment [8]. Moreover, the Potency result in experiment [4] and in experiment [3] was “inactive” in each case.

In the case of `COc1ccccc1N1CCN(CCN(C(=O)c2ccc(F)cc2)c2ccccn2)CC1`, in experiment [5], the Potency was 8.91 µM (active). Moreover, the Potency result in experiment [4] and in experiment [3] was “inactive” throughout.

As to `Cc1ccccc1/C=C/C1=NCCN1`, the Potency in experiment [5] and in experiment [6] was 12.6 µM (active) in each case. In addition, the Potency result in experiment [4], in experiment [3] and in experiment [7] was “inactive” in each case.

Consider `O=C(OCCN1CCOCC1)C1(c2ccccc2)CCCCC1`, for which, in experiment [5], the Potency is 4.47 µM (active). The call in experiment [8] was inactive. In addition, the Potency entry in experiment [4], in experiment [3] and in experiment [7] was “inactive” throughout.

With `COc1cccc(OC)c1OCCNCC1CSc2ccccc2O1` (configuration not stated), the Potency in experiment [5] is 3.98 µM (active); in experiment [6], 12.6 µM (active). Further, the Potency entry in experiment [4], in experiment [3] and in experiment [7] was “inactive” each time.

As to `O=C(O)C1=CC(=C(c2ccc(O)c(C(=O)O)c2)c2ccc(O)c(C(=O)O)c2)C=CC1=O`, the Potency entry in experiment [2] and in experiment [4] was “inactive” each time. Moreover, the Potency in experiment [7] was 0.794 µM (active).

In the case of `O=C1OC(=O)C2C3CCC(O3)C12` (configuration not stated), the Potency entry in experiment [2], in experiment [4], in experiment [3] and in experiment [7] was “inactive” throughout.

For the compound `N=C(N)SCCN`, the Potency result in experiment [2], in experiment [3] and in experiment [7] was “inactive” throughout. In experiment [8], the compound was classed as inactive.

The record behind these values is PubChem BioAssay (NCATS).
